The text below walks through data of PubChem BioAssay (NCATS).

Where “and” joins values, the source holds several entries; their conditions need not be identical. Equal entries are not always repeated. Results filed as inconclusive are left out. Unmarked numbers belong to inactive results. Calls of active or inactive are those of the source. Unless noted, calls come from the whole dose curve; as a rule, active = well fitted curve in the direction sought with a large enough effect; inconclusive = small, poorly fitted or top-dose-only effect, or another doubt; inactive = no such curve, though single readings can be large; an effect the other way counts as inactive or inconclusive.

Assay [1] concerns the target Calcium and integrin-binding protein 1 (Homo sapiens) (UniProt Q99828). Briefly: Primary qHTS for Identification of Calcium Integrin Binding Protein 1 (CIB1) Competitor (AID 1508620).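 Note: GST tagged CIB1 binding a fluorescein labelled alphaIIb integrin peptide tracer; top concentration of the series differs between compounds.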 Summed up:
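Fluorescence polarization competition: GST-tagged CIB1 (1 uM final) preincubated with compound 15 min at room temperature, then FITC-labelled alphaIIb peptide (100 nM final) added. After 15 min at room temperature, polarization read at Ex 480/Em 540.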

The nature of assay [2]: Primary qHTS for inhibitors of nuclear receptor binding SET domain protein 2 (NSD2) in an isogenic RCH-ACV NSD2 p.E1099K mutant (9B) (AID 1645876). Note: nearly all actives have a fitted effect of over 70% in size. Note: potency is the fitted concentration of half-maximal effect.
In assay [3] the target is Cytochrome P450 2C9 (Homo sapiens) (UniProt P11712). Put plainly: Cytochrome P450 family 2 subfamily C member 9 (CYP2C9) small molecule antagonists: luciferase biochemical (cell-free) qHTS assay (AID 1645842; active = well fitted curve in the direction sought with a large enough effect in the repeat runs; an effect the other way counts as inactive or inconclusive; note: potency is the fitted concentration of half-maximal effect; nearly all actives have a fitted effect of over 55% in size). Summed up: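 Luminescence, after 20 min with luciferin detection reagent, reflected CYP2C9 turnover during a 1 h NADPH-driven reaction at 37C. Enzyme-substrate mix contained 0.4% bovine serum albumin and was preincubated with compound 10 min at room temperature.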
Cytochrome P450 2C9 (Homo sapiens), sequence (P11712 whole entry, looked up): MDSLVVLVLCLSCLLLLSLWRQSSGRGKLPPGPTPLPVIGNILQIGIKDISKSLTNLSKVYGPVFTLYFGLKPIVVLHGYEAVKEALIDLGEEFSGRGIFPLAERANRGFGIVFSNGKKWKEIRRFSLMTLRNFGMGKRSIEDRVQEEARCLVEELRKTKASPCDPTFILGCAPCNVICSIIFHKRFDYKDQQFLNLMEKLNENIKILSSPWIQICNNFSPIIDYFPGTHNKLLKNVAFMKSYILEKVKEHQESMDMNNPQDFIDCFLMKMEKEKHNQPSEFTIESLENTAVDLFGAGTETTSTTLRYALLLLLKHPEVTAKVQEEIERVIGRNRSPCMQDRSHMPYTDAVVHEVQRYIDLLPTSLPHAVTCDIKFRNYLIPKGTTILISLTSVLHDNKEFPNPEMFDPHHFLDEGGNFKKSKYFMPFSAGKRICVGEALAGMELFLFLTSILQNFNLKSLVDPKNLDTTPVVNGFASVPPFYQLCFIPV

Assay [4] has as its target N-terminal Xaa-Pro-Lys N-methyltransferase 1 (Homo sapiens) (UniProt Q9BV86). Put plainly: Confirmatory qHTS for Inhibitors of N-terminal methyltransferase 1 (NTMT1): MTaseGlo Assay (AID 1645874).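 Note: luminescence from SAH made as NTMT1 methylates SPKRIA peptide using SAM; series mostly up to about 100 µM; nearly all actives have a fitted effect of over 65% in size.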 An outline of the steps:
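NTMT1 (125 nM) preincubated 15 min with compound and 100 uM SAM, then 1 uM SPKRIA peptide added for 30 min at room temperature. SAH detected by MTase-Glo luminescence; normalized to no-enzyme and DMSO controls, fitted to 4-parameter Hill.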
On the technique in general: qHTS replaces the single test concentration by a dilution series.

The target of assay [5] is Cytochrome P450 2D6 (Homo sapiens) (UniProt P10635). Put plainly: Cytochrome P450 family 2 subfamily D member 6 (CYP2D6) small molecule antagonists: luciferase biochemical (cell-free) qHTS assay (AID 1645840; active = well fitted curve in the direction sought with a large enough effect in the repeat runs; an effect the other way counts as inactive or inconclusive; note: potency is the fitted concentration of half-maximal effect; nearly all actives have a fitted effect of over 55% in size). An outline of the steps: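 P450-Glo luminescent screen: recombinant CYP2D6 enzyme–proluciferin substrate mix preincubated with compound 10 min at room temperature, then NADPH regeneration added for 1 h at room temperature. Detection reagent added for 20 min; luciferin light read as relative luminescence units.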
Cytochrome P450 2D6 (Homo sapiens), sequence (P10635 whole entry, looked up): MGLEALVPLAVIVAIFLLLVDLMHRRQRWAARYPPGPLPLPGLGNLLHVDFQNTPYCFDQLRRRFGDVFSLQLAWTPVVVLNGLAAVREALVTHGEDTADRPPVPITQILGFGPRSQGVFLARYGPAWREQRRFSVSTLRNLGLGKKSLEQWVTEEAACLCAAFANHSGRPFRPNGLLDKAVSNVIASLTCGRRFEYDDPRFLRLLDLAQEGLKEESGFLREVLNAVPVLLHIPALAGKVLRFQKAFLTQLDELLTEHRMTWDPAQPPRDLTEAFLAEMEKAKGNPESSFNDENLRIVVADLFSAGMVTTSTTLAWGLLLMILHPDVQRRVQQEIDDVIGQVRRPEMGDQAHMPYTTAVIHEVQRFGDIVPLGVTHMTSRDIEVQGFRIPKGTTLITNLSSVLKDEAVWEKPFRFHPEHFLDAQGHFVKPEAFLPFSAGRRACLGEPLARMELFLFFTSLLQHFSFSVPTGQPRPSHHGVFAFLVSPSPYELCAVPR

Calcium and integrin-binding protein 1 (Homo sapiens), sequence (Q99828 whole entry, looked up): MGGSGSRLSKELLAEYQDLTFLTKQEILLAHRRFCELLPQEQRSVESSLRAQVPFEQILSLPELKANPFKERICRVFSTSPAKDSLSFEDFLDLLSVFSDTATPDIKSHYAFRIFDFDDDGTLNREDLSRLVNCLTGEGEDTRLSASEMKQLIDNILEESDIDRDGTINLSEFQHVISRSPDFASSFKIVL
N-terminal Xaa-Pro-Lys N-methyltransferase 1 (Homo sapiens), sequence (Q9BV86 whole entry, looked up): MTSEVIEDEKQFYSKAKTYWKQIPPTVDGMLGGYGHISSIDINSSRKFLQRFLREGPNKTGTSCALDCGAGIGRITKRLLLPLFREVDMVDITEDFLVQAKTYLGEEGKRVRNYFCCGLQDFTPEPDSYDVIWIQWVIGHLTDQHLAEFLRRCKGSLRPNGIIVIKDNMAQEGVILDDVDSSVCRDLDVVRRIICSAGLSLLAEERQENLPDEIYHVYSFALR

For the compound `CC[C@@H](O)C[C@@H]1C(C)=C[C@@H]2CCCC[C@@H]2[C@@]1(C)C(=O)O`, the Potency entry in assay [1] and in assay [2] was “inactive” in each case. Consider `NCCCNc1ccc(Nc2nccc(Nc3cc(C4CC4)[nH]n3)n2)cc1`, for which the Potency result in assay [1] is “inactive”. For the same compound, in assay [2], the Potency is 0.578 µM (active).

Take `C=C1C(O)CC2C(C(=O)O)=COC(O[C@@H]3O[C@H](COC(=O)/C=C/c4ccc(O)cc4)[C@@H](O)[C@H](O)[C@H]3O)C12` (stereo partly drawn): the Potency result in assay [1] and in assay [2] was “inactive” in each case. Consider `CC(C)CCC[C@@H](C)[C@H]1CC[C@H]2[C@@H]3CC(=O)[C@H]4C[C@@H](O)CC[C@]4(C)[C@H]3CC[C@]12C`, for which the Potency result in assay [1] and in assay [2] was “inactive” in each case. Take `CCOc1cc(N2CCC(O)CC2)ccc1Nc1ncc2c(n1)N(C1CCCC1)CCC(=O)N2C`: the Potency result in assay [1] was “inactive”. In addition, the Potency in assay [2] is 2.05 µM (active).

Regarding `C=CC1(C)C=C2C(=O)OC(=O)C3=C(CCCC3(C)C)C2(O)CC1` (stereo not drawn), the Potency entry in assay [1] and in assay [2] was “inactive” in each case. As for `C[C@@H]1O[C@@H](O[C@@H]2[C@@H](O)[C@@H](O[C@]3(CO)O[C@H](CO)[C@@H](O)[C@@H]3OC(=O)/C=C/c3ccc(O)cc3)O[C@H](CO)[C@H]2OC(=O)/C=C/c2ccc(O)cc2)[C@H](O)[C@H](O)[C@H]1O[C@@H]1O[C@@H](C)[C@H](O[C@@H]2OC[C@](O)(CO)[C@H]2O)[C@@H](O)[C@H]1O`, in assay [1], the Potency entry is “inactive”. Also, the outcome in assay [2] was “inactive [at 9.23 µM]”.

As for `COC(=O)CCc1cc2ccoc2c(OC)c1O[C@@H]1O[C@H](CO)[C@@H](O)[C@H](O)[C@H]1O`, the Potency entry in assay [1] and in assay [2] was “inactive” throughout. Take `C[C@@H]1O[C@@H](O[C@H]2[C@H](O)[C@@H](C(=O)O)O[C@@H](O[C@H]3CC[C@@]4(C)C(CC[C@]5(C)C4CC=C4C6CC(C)(C)CC[C@]6(C(=O)O)CC[C@]45C)C3(C)C)[C@@H]2O[C@@H]2OC[C@@H](O)[C@H](O)[C@H]2O)[C@H](O)[C@H](O)[C@H]1O` (stereo partly drawn): the Potency entry in assay [1] was “inactive”. Moreover, in assay [2], the outcome was “inactive [at 9.23 µM]”. As for `CCCCc1nc2cc(/C=C/C(=O)NO)ccc2n1CCN(CC)CC`, in assay [1], the Potency result is “inactive”. For the same compound, in assay [2], the Potency is 258 nM (active) and 590 nM (active). As for `CC1=CC(=O)CC2C1(O)CCC(C)C21CC(c2ccoc2)OC1=O` (stereo not drawn), the Potency result in assay [1] and in assay [2] was “inactive” each time. `CCc1c(C)nc2c(-c3cnn(-c4cc(CO)ccn4)c3)c[nH]n2c1=O`: the Potency result in assay [2] is “inactive”. Same read-out and setting: as for `C=C1CCC2C(C)(COC(C)=O)CCCC2(C)C1CCC(C)CC(=O)O` (stereo not drawn), the entry is “inactive”; as for `C=C(C)C(=O)OC1CC2(C)OC(=CC2=O)C(=C)CC2OC(=O)C(COC)C12` (stereo not drawn), 4.01 µM (active). As for `COc1ccc(C2(O)c3ccccc3NC(=O)C2O)cc1` (stereo not drawn), the Potency entry in assay [1] and in assay [2] was “inactive” throughout.

Take `COc1cc([C@H]2c3cc(O)c(OC)cc3C[C@@H](CO[C@@H]3O[C@H](CO)[C@@H](O)[C@H](O)[C@H]3O)[C@@H]2CO)ccc1O`: the Potency entry in assay [1] and in assay [2] was “inactive” each time. As to `CNC(=O)c1ccccc1Nc1cc(Nc2ccc(N3CCOCC3)cc2OC)ncc1C(F)(F)F`, the Potency was 4.25 µM (active) in assay [3] and 2.9 µM (active) in assay [2]. Moreover, the Potency entry in assay [4] is “inactive”.

For `COc1cc2c(cc1OC)-c1[nH]nc(Nc3cccc(F)c3)c1C2`, the Potency in assay [3] is 8.49 µM (active); in assay [2], 0.0916 µM (active).

As to `Cc1cc(C(N)=O)ccc1-n1c(CCC(=O)O)ccc1-c1ccc(-n2ccnc2)cc1`, the Potency in assay [5] is 0.952 µM (active); in assay [3], 3.38 µM (active). Also, the Potency result in assay [2] was “inactive”.

With `C=C[C@]1(C)C=C2CCC3C(C)(CCC[C@@]3(C)C(=O)O)C2CC1` (stereo partly drawn), the Potency entry in assay [1] and in assay [2] was “inactive” throughout. With `CC/C=C\CC1C(=O)C=CC1(CCCCCCCC(=O)O)OC(C)=O` (stereo not drawn), the Potency entry in assay [1] and in assay [2] was “inactive” throughout.

Turning to `C=C1C(OC(=O)/C(C)=C\C)[C@@]23CCC4[C@@](C)(CCC[C@@]4(C)C(=O)O)C2CC[C@H]1C3OC(C)=O` (stereo partly drawn), the Potency entry in assay [2] was “inactive”. Turning to `C[C@@H]1CCC2C(C)(C)[C@H](O)CC[C@]2(C)[C@@]12Cc1c(O)cc3c(c1O2)CN([C@@H](CCC(=O)O)C(=O)O)C3=O` (stereo partly drawn), the Potency entry in assay [1] and in assay [2] was “inactive” in each case. In the case of `OCc1ccc(O[C@@H]2O[C@H](CO)[C@@H](O)[C@H](O)[C@H]2O)cc1`, the Potency result in assay [1] and in assay [2] was “inactive” throughout.

With `C[C@H](CCC(=O)O)[C@H]1CC[C@H]2[C@@H]3C[C@H](O)[C@@H]4C[C@H](O)CC[C@]4(C)[C@H]3CC[C@]12C`, the Potency entry in assay [1] and in assay [2] was “inactive” each time.
